HIV Env fusion: blocks HIV Env-driven cell-cell fusion. HeLa-JRFL Env/CEM21 cell fusion, luciferase. inhibition, % at 12.3 µM. 1.1% of 360,000 active. AID 651610;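 active means mean replicate inhibition score of at least 50 and every replicate individually at or above 50; inconclusive means only one of the two criteria met; inactive means mean below 50 and not all replicates reaching 50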;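 further: 0% = plate neutral controls and 100% = maraviroc near 300 nM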
EWS-Fli inh: inhibitors of EWS/Fli oncoprotein transcriptional activity; 0.67% of 350,000 active; inhibition, % at 12.6 µM; A673 NR0B1-luciferase reporter, viability-normalised;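 active means mean inhibition of at least 50% after viability correction, with every replicate also passing that limit; inconclusive means mean reaches 50% but only one of two replicates passes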;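 further: firefly luciferase signal divided by Alamar Blue viability fluorescence both relative to DMSO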
PGC1a acetyl inh: lowers PGC1a acetylation signal in U2OS cells; AlphaScreen anti-acetyl-lysine; with virally co-expressed GCN5 acetyltransferase; inhibition, % at 15.6 µM; 0.17% of 350,000 active; AID 651687;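 active means every replicate shows inhibition of at least 40%; inconclusive means mean inhibition at least 40% but some replicate below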;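 further: 0% = neutral control wells and 100% = positive control wells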
INS-1E GSIS act: primary screen for activators of insulin secretion dependent on glucose, INS-1E cells, GLuc reporter luminescence; INS-1E GLuc reporter insulin secretion, 2-3 h; activation, % at 16.6 µM; 0.61% of 370,000 active;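 active means lowest replicate activation of at least 40%, so every replicate reaches that level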;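 further: 0% = median of neutral control wells and 100% = median of IBMX positive control wells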
F508del corr: CFTR F508del correction in bronchial cells | AID 720511 | CFBE cells, YFP halide quenching; stimulated with forskolin plus potentiator P3; % fluorescence drop versus neutral controls | activity (quench increase), % at 7.58 µM | 0.36% of 350,000 active;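 active means mean added fluorescence quench of at least 8% versus neutral control, with both replicates also reaching 8%; inconclusive means only one of the mean or replicate conditions met; inactive means mean below 8% and not both replicates reaching 8%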;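 further: cells transiently co-express mutant CFTR-F508del with the halide-sensitive YFP; corrector assay measuring rescue of mutant channel to the surface after 24 h compound exposure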
PAX8 inh HTS: lowers PAX8-driven luciferase in RMG-I cells | AID 652154 | 1.2% of 360,000 active | RMG-I TPO-luciferase reporter, SteadyGlo, 24 h | inhibition, % at 12.6 µM;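 active means mean replicate inhibition at least 60% with every replicate also reaching 60%; inconclusive means only one of the two criteria is met; inactive means mean below 60% and not all replicates reaching 60%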;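 further: luciferase light reporting Pax8 driven TPO promoter activity; plate controls were median of neutral control wells for no effect and mitoxantrone controls for full effect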
* = called active by the depositor; ? = inconclusive; · = not tested or not shown; ! = not active in a repeat; [ ] = remark or other dose. An excerpt weighted towards active compounds, which were near 2.7% of everything screened.

SMILES	HIV Env fusion	EWS-Fli inh	PGC1a acetyl inh	INS-1E GSIS act	F508del corr	PAX8 inh HTS
CCN(CCNc1ccc([N+](=O)[O-])c2cccnc12)S(=O)(=O)c1ccccc1	-162	·	·	11	·	14
CN(C)c1ccc(-[n+]2c(-c3ccccc3)cc(-c3ccccc3)cc2-c2ccccc2)cc1	94*	53*	-46	-36	8.3*	88*
CCCCN=C[C@]12CCC(O)CC1(O)CCC1[C@@H]2CC[C@]2(C)[C@H](C3C=CC(=O)O3)CCC12O (some centres undefined)	82*	73*	·	2	0	107*
CCOc1ccccc1N=C1SCCCN1C	-21	·	97*	-3	·	·
Cc1oc(-c2ccccc2Cl)nc1CN1C(=O)CN=C(c2ccccc2)c2ccccc21	15	-1	8	·	0	15
O=C(Cc1cccnc1)N1CCCCN2[C@H](C1)[C@H](c1ccc(/C=C/c3ccccc3)cc1)[C@@H]2CO	·	6	0	-13	3	81*
CCOc1ccc(-c2c(C)n(-c3ccc(OCC)cc3)c3[n+]2CCCCC3)cc1	46	49	-18	-15	?	87*
N#Cc1cccc(-c2ccc([C@H]3[C@@H](CO)N4CCCCN(C(=O)Cc5ccccc5)C[C@H]34)cc2)c1	·	8	-9	-3	4	11
COC(=O)[C@@H]1[C@@H](CO)[C@@H]2Cn3c(cccc3=O)[C@H]1N2C(=O)C1CCC1	·	-7	·	·	2	·
CC=Cc1ccc2n(c1=O)C[C@H]1[C@H](CO)[C@@H](C(=O)OC)[C@@H]2N1S(=O)(=O)c1cccc(C)c1 (mixture of isomers)	-2[16.7 µM]	-8	·	1	·	·
N#CC1c2ccccc2-n2nncc2CN1Cc1cc(Cl)cc(Cl)c1 (centres undefined)	-8	62*	-12	-30	-3	106*
CCN(CC)C(=O)c1ccc(NC(=O)Nc2ccccc2F)cc1	9	62*	·	5	1	15
COC(=O)[C@@H]1[C@@H](CO)[C@@H]2Cn3c(ccc(/C=C/c4ccccc4)c3=O)[C@H]1N2C(=O)C1CCC1	·	0	·	-6	0	·
O=C1CNC[C@H]2[C@@H](c3ccc(Br)cc3)[C@H](CO)N12	·	8	3	6	-3	-24
O=S1(=O)N(CCN2CC=C(c3c[nH]c4cc(F)ccc34)CC2)c2cccc3c2N1CCC3	?	13	-1	-7	-1	85*
CC12CC[C@H]3[C@@H](CCC4(O)C[C@H](O)CCC34/C=N/NC(=O)c3ccccc3Cl)C1(O)CCC2C1=CC(=O)OC1 (some centres undefined)	-17	6	-6	3	2	-16
COc1ccc(OC(=O)N(C)C[C@@H]2OCc3ccccc3-c3c(n(C)c4ccccc34)C(=O)N([C@@H](C)CO)C[C@@H]2C)cc1	·	-1	5	-25	2	17
O=c1[nH]c2ccccc2n1C1CCN(C(c2nnnn2-c2ccc3c(c2)OCCO3)C2CC2)CC1 (centres undefined)	49	8	14	-46	3	86*
C[C@H]1CCC/C=C/[C@@H]2C[C@H](O)C[C@H]2[C@@H](O)/C=C/C(=O)O1	82*	73*	?	-21	-26	119*
CC1OC(OC2C=C3CCC4C(CCC5(C)C(c6ccc(=O)oc6)CCC45O)C3(C)CC2)C(O)C(OC2OC(CO)C(O)C(O)C2O)C1O (centres undefined)	63*	?	32	-3	4	106*
C[C@@H]1O[C@@H](O[C@H]2C[C@@H](O)[C@]3(CO)[C@H]4[C@H](O)C[C@]5(C)[C@@H](C6=CC(=O)OC6)CC[C@]5(O)[C@@H]4CC[C@]3(O)C2)[C@H](O)[C@H](O)[C@H]1O	·	·	83*	·	·	·
CCC(c1nnnn1-c1ccc2c(c1)OCCO2)N1CCC(n2c(=O)[nH]c3ccccc32)CC1 (centres undefined)	34	13	12	-26	4	85*
O=C(O)[C@H]1[C@H](CO)[C@H]2Cn3c(ccc(-c4cccnc4)c3=O)[C@@H]1N2S(=O)(=O)c1ccccc1F	·	-1	·	11	0	-25
CC[C@H]1C=C(C(=O)N[C@@]2(C(=O)O)C[C@H]2CC)[C@H]2CCC(=O)[C@H]2C1	-4[16.7 µM]	-8	-8	·	-1	-10
O=C(O)[C@@H]1[C@@H](CO)[C@@H]2Cn3c(ccc(-c4cccnc4)c3=O)[C@H]1N2C(=O)Nc1cc(F)ccc1F	9[16.7 µM]	-1	·	-5	·	·
SMILES	HIV Env fusion	EWS-Fli inh	PGC1a acetyl inh	INS-1E GSIS act	F508del corr	PAX8 inh HTS
C=C1C(=O)OC2CC3(C)OC3CCC(C)=CC(OC(C)=O)C12 (centres undefined)	33	-1	-118	·	-1	95*
C[C@@H](N)Cc1cnc[nH]1	1	-11	-2	6	11*	8
COC(=O)[C@H]1[C@H](CO)[C@H]2Cn3c(ccc(C4=CCCC4)c3=O)[C@@H]1N2S(=O)(=O)c1cn(C)cn1	·	2	·	15	0	-2
COc1ccc(CN2Cc3cnnn3-c3ccccc3C2C#N)cc1 (centres undefined)	-48	?	-18	-15	2	62*
CS(=O)(=O)N1C[C@@H]2N[C@H](C1)C2c1ccccc1 (some centres undefined)	·	·	·	15	·	·
c1ccc(N2[C@@H]3CC[C@H]2c2ccncc2C3)cc1	10	0	·	48*	0	-28
CCCN1[C@@H]2c3ccc(-c4cccc(C(=O)N(C)C)c4)c(=O)n3C[C@H]1[C@H](CO)[C@H]2C(=O)OC	1[16.7 µM]	12	·	13	·	-6
S=C(NCCc1ccccc1)N1Cc2cc(N3CCCCC3)ccc2-n2nncc2C1	75*	4	-6	-41	-1	4
CC1=C(O)C(=O)C=C2C1=CC=C1C2(C)CCC2(C)C3CC(C)(C(=O)O)CCC3(C)CCC12C (centres undefined)	-231	65*	30	·	-3	119*
O=C(O)[C@H]1[C@H](CO)[C@H]2Cn3c(ccc(C4=CCCCC4)c3=O)[C@@H]1N2C(=O)Cc1ccccn1	-1[16.7 µM]	-1	·	12	·	-5
CCOC(=O)c1cccc(-[n+]2c(-c3ccccc3)cc(-c3ccccc3)cc2-c2ccccc2)c1	?	17	·	-52	2	89*
COc1cc(CNCCc2c[nH]c3ccccc23)cc(OC)c1OC	-8	1	·	21	1	8
c1ccc(CCCN2CCN(CCOC(c3ccccc3)c3ccccc3)CC2)cc1	8	17	-11	·	-16	22
CCOC(=O)[C@]12Cc3c(cc(OC)c(OC)c3OC)[C@H]1N(Cc1ccccc1)C(=O)c1ccccc12	64*	4	-12	-9	-2	22
COC(=O)[C@@H]1[C@@H](CO)[C@@H]2Cn3c(ccc(-c4ccccc4)c3=O)[C@H]1N2C(=O)c1ccccc1F	·	4	·	5	0	·
CCOC(=O)[C@]12Cc3cc(Cl)ccc3[C@H]1N(C)C(=O)c1ccccc12	25	-2	·	-14	2	14
Nc1cc(N2CCNCC2)c([N+](=O)[O-])cc1Cl	-3	·	·	-4	·	-4

Screening data (PubChem BioAssay)
